Source: PubChem BioAssay (National Center for Advancing Translational Sciences (NCATS))
SARS PLpro yeast = SARS-CoV PLP inhibition in yeast. 330,000 compounds, 0.19% hits. Potency, µM (top dose mostly 32.9 µM), for inactives: top-dose activity, positive = growth rescue, hits mostly activators. AID 485353. S. cerevisiae expressing SARS-CoV PLpro, growth rescue; calls by dose curve; note: 0% is about no effect; nearly all actives have a fitted effect of over 55% in size
Pf growth 96h = inhibits malaria parasite growth, 96 h; P. falciparum luciferase reporter growth, 96 h; Potency, µM (top dose mostly 28.7 µM), inactives show at the highest dose activity change, negative = inhibition, hits mostly inhibitors; 320,000 compounds, 6.9% hits; note: % is set by controls: 0 for no effect and ±100 for the full control effect
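P. falciparum expressing integrated firefly luciferase, in erythrocytes at 2% hematocrit, 0.05% parasitemia, incubated with compounds 96 h at 37 C, 5% CO2. Growth inhibition read as loss of luminescence; two-generation exposure targets delayed-death apicoplast inhibitors.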
AMA1-RON2 inh = inhibitors of Plasmodium falciparum AMA1-RON2 interaction; AlphaScreen AMA1-biotinylated RON2 peptide binding; Potency, µM (top dose mostly 58.2 µM), without a hit: at the highest dose activity change, negative = inhibition, most hits filed as inhibitors; 360,000 compounds, 0.2% hits; AID 720542;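 note: 0% = vehicle wells and -100% = peptide control; nearly all actives have a fitted effect of over 45% in size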
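AMA1 (3D7) with his tag at 25 nM final met compounds first, then biotinylated RON2 peptide at 25 nM; detection used donor plus acceptor beads, 10 µg/mL apiece, read by AlphaScreen after 30 min at room temperature.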
Pf growth 48h = inhibits P. falciparum growth in the first generation, 48 h; P. falciparum luciferase growth in erythrocytes, 48 h; Potency, µM (titrated, usually from 28.7 µM), for the others: at the highest dose activity change, negative = inhibition, usual class: inhibitors; 310,000 compounds, 5.9% hits; AID 504832; note: % is set by controls: 0 for no effect and ±100 for the full control effect
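A one-generation exposure of luciferase-tagged malaria parasites in RPMI 1640/Albumax erythrocyte culture, 37 C and 5% CO2. Inhibition is inferred from decreased luminescence after adding detection reagent.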
Starred values were filed as active, the others as inactive; ? = inconclusive; . = no result given; [ ] = remark or other dose. The list is not random: actives were taken first. Their share in the collection is about 9.4%. Unless noted, calls come from the whole dose curve; as a rule, active = well fitted curve in the direction sought with a large enough effect; inconclusive = small, poorly fitted or top-dose-only effect, or another doubt; inactive = no such curve, though single readings can be large; an effect the other way counts as inactive or inconclusive. Potency is the fitted concentration of half-maximal effect.

SMILES | SARS PLpro yeast | Pf growth 96h | AMA1-RON2 inh | Pf growth 48h
CCNS(=O)(=O)c1ccc(CCC(=O)NCc2ccncc2)cc1 | 4% | -7% | -7% | 10%
FC(F)(F)c1cc(Sc2ccccc2)nc(-c2ccccn2)n1 | -1% | ? | 17% | -22%
COc1cc(-c2nc(-c3cccnc3)no2)cc(OC)c1OC | 19% | -17% | 9%[11.6 µM] | 18%
Cc1ccc(C2C=C(c3ccccc3)Nc3ncnn32)cc1 (stereo not given) | . | . | 19% | .
CC1(C)Cc2c(c(N3CCOCC3)nc3sc4c(NCc5ccccc5)nnnc4c23)CS1 | 3% | 1µM* | -2% | .
COC(=O)[C@]12CCCCC=C1N(Cc1ccco1)C(=O)[C@H](CC(=O)NCc1ccc(OC)c(OC)c1)C2 | . | . | 3% | .
O=C1CN(/N=C/c2ccc([N+](=O)[O-])o2)C(=O)N1 | 10% | 4.1µM* | -11% | 13µM*
CCC(Cc1ccccc1)NC(=O)C1CCC(CNc2c(N3CCCC3)c(=O)c2=O)CC1 (stereo not given) | 3% | -35% | 1% | .
CCCN1CCN(C(=O)c2cc3c(s2)-c2ccccc2OC3)CC1 | -6% | 24% | 16% | 49%
C[C@@]12C(=O)Nc3ccc(Cl)cc3C(=O)N1[C@H]1c3cc(Br)ccc3OC[C@@H]1[C@@H]2c1ccccc1 | -4% | . | 0% | .
O=C(NC1CCCCC1)C1Cc2ccccc2CN1S(=O)(=O)c1ccc(F)cc1 (stereo not given) | -5% | 13µM* | 5% | ?
Cc1cc(C(=O)N2CCCC(N3CCN(c4ccccc4C)CC3)C2)nc(C)n1 (stereo not given) | 1% | 35% | 7% | -11%
CC(=O)c1cc(-c2ccccc2)n(CCC(=O)NC2CCCCC2)c1C | 0% | 10µM* | 2% | 3%
NC(N)=N/N=C/c1cccc(Cl)c1Cl | 0% | 2.1µM* | -3% | 1.7µM*
O=C(NCC1CCCCC1)c1cccnc1Cl | 2% | 12% | 1% | 20%
Cc1ccc(C(=O)OCC(=O)NC(C)c2ccccc2)s1 (stereo not given) | -2% | . | -7% | .
CCn1c(SC)nc2c(c1=O)SC(C)C2 (stereo not given) | -1% | 2.3µM* | 14% | ?
Cc1ccc(S(=O)(=O)N2CCN(C(=O)c3n[nH]c(=O)c4ccccc34)CC2)c(C)c1 | 4% | ? | -10% | ?
Cc1ccccc1N=C1SC(CC(=O)Nc2ccc3ccccc3c2)C(=O)N1Cc1ccccn1 (stereo not given) | 8% | 3.7µM* | -1% | 1.2µM*
CCC(=O)c1ccc(OCC(=O)N(CC)CC(=O)Nc2ccccc2OC)cc1 | 1% | ? | 5%[11.6 µM] | ?
C#Cc1ccc([C@H]2C=C(C(=O)N3CCN(Cc4ccccc4)CC3)O[C@@H](OCc3ccc(CO)cc3)C2)cc1 | -1% | 2.3µM* | -6% | 3.3µM*
Cc1nn2c(=O)cc(CSc3ccccc3NC(=O)c3ccccc3F)nc2s1 | 1% | 62% | -6% | -2%
C/C(=N/NC(=O)CNS(=O)(=O)c1ccccc1)c1ccc(Br)cc1 | -2% | 13µM* | 8% | ?
CCOC(=O)c1cc2c(=O)[nH]ccc2nc1C(F)(F)F | 0% | 6.6µM* | -13% | ?
COc1cc(/C=N\Nc2nc3ccccc3[nH]2)cc(OC)c1OC | 5% | ? | 0% | 0.17µM*
SMILES | SARS PLpro yeast | Pf growth 96h | AMA1-RON2 inh | Pf growth 48h
O=C(O)c1ccccc1C(=O)c1ccc(N2CCOCC2)c([N+](=O)[O-])c1 | 0% | ? | 23% | 5%
Cc1ncoc1C(=O)NC1CC(C)(C)Cc2c1cnn2-c1ccc(F)cc1 (stereo not given) | 6% | -15% | -9% | -25%
COc1ccc(C(=O)NCC2(c3ccccc3)CCOCC2)cc1[N+](=O)[O-] | -22% | ? | 10% | -24%
COc1ccc(/C(O)=C/C(=O)C(=O)Nc2c(C)n(C)n(-c3ccccc3)c2=O)cc1 | -4% | 7.4µM* | ? | 26%
CC1=C(/C=C/C(C)=C/C=C/C(C)=C/C(=O)O)C(C)(C)CCC1 | -1% | 21% | 12% | ?
CCn1c(SCC(=O)NC2CCCCC2)nc2c(c1=O)SC(C)C2 (stereo not given) | 4% | 6% | -3% | -8%
OC(CNCC(c1ccco1)N1CCCCC1)c1ccccc1 (stereo not given) | 5% | ? | -12% | 1.3µM*
CC(C)C(NC(=O)c1ccccc1F)C(=O)NCC(c1ccco1)N1CCCCC1 (stereo not given) | 10% | . | 8% | .
CNC(=O)c1c(NC(=O)c2ccc(S(=O)(=O)N3CCCCC3C)cc2)sc2c1CCN(C)C2 (stereo not given) | -3% | 10µM* | -1% | ?
Cc1cccc(NC(=S)N(CCc2nc3cc(C)c(C)cc3[nH]2)Cc2cccnc2)c1 | 6% | -5% | 10% | ?
COc1cccc(CNC(=O)CCCn2nc(C)c3c(C)n(-c4ccccc4)nc3c2=O)c1 | 10% | ? | -5% | ?
COC(=O)c1c(C)[nH]c(C(=O)CSc2nnnn2-c2ccccc2)c1C | 6% | . | -2% | 45%
O=C1CC(c2ccccc2)=C(c2ccccc2)C1 | . | . | -4% | .
CC(=O)C1=C(C)NC(SCC(=O)c2ccc(Cl)c(Cl)c2)=C(C#N)C1c1ccco1 (stereo not given) | 9% | -112% | 16% | 1.2µM*
C=CCN1C(=O)C(Cc2ccc(OC)cc2)S/C1=N/N=C/c1ccco1 (stereo not given) | -3% | ? | -8% | 9.3µM*
CC(C)[N+](C)(C)CC(O)COc1cccc2ccccc12 (stereo not given) | . | 24% | . | 6µM*
Cc1sc(NC(=O)c2ccccc2)c(C#N)c1-c1ccccc1 | 10% | 4.1µM* | -4% | 104%
CC1CCc2nn(CC(=O)N3CCCCCC3)cc2C1 (stereo not given) | -8% | -10% | 0% | 19%
O=C(COc1ccc(C(=S)N2CCCC2)cc1)Nc1ccc(F)cc1 | -4% | 10µM* | -12% | -22%
O=CN1N=C(c2ccccc2)CC1c1ccc(Cl)cc1 (stereo not given) | . | ? | -3% | 16%
COc1cc(CN2CC(=O)N(c3ccccc3Cl)C2=S)cc(OC)c1OC | 0% | -4% | -11% | 5.9µM*
Cc1ccc(N2C(=O)NC(=O)/C(=C/c3cnc(-c4ccccc4)nc3)C2=O)cc1C | 13µM* | 50% | 16% | 1%
COC(=O)c1ccc(CO/N=C/c2ccc(OC)cc2OC)cc1 | -1% | 0% | -3% | 0%
COc1ccc(C2CC(c3ccccc3)=NN2c2ccc(Cl)c(C(=O)O)c2)cc1 (stereo not given) | 0% | ? | -17% | -1%
COc1ccc(Cc2nc3ccc(C(=O)N4CCCCC4CCO)cc3o2)cc1 (stereo not given) | 29% | 7.4µM* | 0% | -21%
COCCNc1nc(-c2cc(C)n(CCc3ccc(OC)cc3)c2C)cs1 | 1% | ? | -8% | 2.6µM*
CCOC(=O)N1CCN(c2ncnc3c2[nH]c2ccc(OC)cc23)CC1 | 7% | ? | 8% | ?
COc1ccc(CNC(=O)CN2C(=O)C(c3ccccc3)Oc3cccnc32)cc1 (stereo not given) | 6% | ? | 25% | -3%
CC1CCC(NC(=O)C2CCC(CNS(=O)(=O)c3ccccc3)CC2)CC1 (stereo not given) | -1% | 20% | -6% | -6%
CNC(=S)N/N=C/c1c(C)c(C(=O)c2ccc(F)cc2)n2ccccc12 | -1% | 3.3µM* | 78% | 8.3µM*
